The subject of assay [1] is NIH3T3. Nature of the assay: Cytotoxic Profiling of Annotated Libraries Using Quantitative High-Throughput Screening (AID 1296008). The following applies: Five cell lines viability, CellTiter-Glo ATP luminescence, 48-72 h; max response: hits give low values. Summed up:
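Compounds were pin-transferred onto cells and incubated 48 or 72 hr at 37 degree Celsius, 95% humidity. CellTiter-Glo was added, plates sat 10 min at room temperature, then ATP-coupled luminescence was imaged as the viability read-out.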
Background: ATP-based viability assays read luminescence as a measure of living cells.

Assay [2] has as its system MCC-26. Nature of the assay: qHTS assay to identify novel small-molecules to repurpose for Merkel cell carcinoma treatment (AID 1296009). To be noted: MCC and control cell lines, CellTiter-Glo viability, 72 h; series mostly up to 46 µM. Summed up: (§1)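 Viability readout: ATP luminescence (CellTiter-Glo) after 72 hr drug exposure at 37 degree celsius. Dose-response format was 8 points for NPC and 11 points for MIPE; data normalized to in-plate controls.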
Background: Quantitative high-throughput screening tests each substance at several concentrations.

Assay [3] relates to MKL-2. Described as above. To be noted: MCC and control cell lines, CellTiter-Glo viability, 72 h; series mostly up to 46 µM. Summed up: as §1
In assay [4] the test system is MCC-13. Described as above. The following applies: MCC and control cell lines, CellTiter-Glo viability, 72 h; series mostly up to 46 µM. Summed up:
as §1

Assay [5] concerns MKL-1. Described as above. To be noted: MCC and control cell lines, CellTiter-Glo viability, 72 h; series mostly up to 46 µM. Summed up:
as §1

Assay [6] concerns UISO. The description is as above. The following applies: MCC and control cell lines, CellTiter-Glo viability, 72 h; series mostly up to 46 µM. Put shortly:
as §1

Assay [7] concerns NIH3T3. The assay is described as above. The following applies: MCC and control cell lines, CellTiter-Glo viability, 72 h; at 44.8 µM (top of the series) unless noted. Summed up: as §1

“And” between values parts separate entries of the source, which are not always exact repeats. Identical values can stand only once. Results filed as inconclusive are left out. Values without a mark were called inactive. The source made the active and inactive calls. Calls follow the shape of the dose curve; as a rule, active = well fitted inhibition curve with a large enough effect; inconclusive = small, poorly fitted or top-dose-only effect; inactive = flat fitted curve, though single readings scatter.
% is scaled to controls: 0 for no effect and ±100 for the full control effect; potency is read from the fitted curve at half-maximal effect.
Also: nearly all actives have a fitted effect of over 60% in size.

For `CO/C=C(/C(=O)OC)c1ccccc1Oc1cc(Oc2ccccc2C#N)ncn1`, the Potency in assay [1] is 6.86 µM (active); in assay [3], 13.7 µM (active). Besides, the Potency result in assay [2] was “inactive”.
Consider `C[C@@H]1O[C@@H](O[C@@H]2C=C3CC[C@@H]4[C@@H](CC[C@]5(C)[C@H](c6ccc(=O)oc6)CC[C@@]45O)[C@@]3(C)CC2)[C@H](O)[C@H](O)[C@H]1O`, for which the Potency in assay [1] is 3.72 µM (active); in assay [4], 0.0372 µM (active); in assay [5], 0.105 µM (active); in assay [3], 0.132 µM (active).
Consider `CCO/N=C(\CC)C1=C(O)CC(c2c(C)cc(C)cc2C)CC1=O` (configuration not stated), for which the max response in assay [1] is -12.4%. In addition, the Potency result in assay [4], in assay [2], in assay [5] and in assay [6] was “inactive” in each case.
For `COC(=O)c1cncn1C(C)c1ccccc1` (configuration not stated), the max response in assay [1] was 3.22%. Moreover, the Potency result in assay [4], in assay [2], in assay [5], in assay [3] and in assay [6] was “inactive” throughout.
In the case of `CC(=Cc1csc(C)n1)[C@@H]1C[C@H]2O[C@]2(C)CCC[C@H](C)[C@@H](O)[C@@H](C)C(=O)C(C)(C)[C@@H](O)CC(=O)O1`, the max response in assay [1] is -85.8%. The Potency result in assay [4], in assay [5] and in assay [3] was “inactive” in each case.
In the case of `CC[C@H]1C=CC=CC[C@@H](C)[C@H](O)[C@@](C)(O)C(=O)[C@@H](C)[C@H](O)[C@@H](C)C(=O)[C@@H](C)[C@H](O)[C@@H](C)C=CC(=O)O[C@@H]2[C@@H](C)[C@H](CC1)O[C@]1(CC[C@H](C)[C@H](C[C@@H](C)O)O1)[C@H]2C`, the Potency in assay [1] is 16.6 µM (active); in assay [5], 0.296 µM (active); in assay [3], 0.0935 µM (active); in assay [6], 1.66 µM (active).
Consider `CC(C)(O)C=CC(=O)[C@](C)(O)[C@H]1[C@H](O)C[C@]2(C)[C@@H]3CC=C4[C@@H](C=C(O)C(=O)C4(C)C)[C@]3(C)C(=O)C[C@@]12C`, for which the Potency was 2.96 µM (active) in assay [1]; 0.264 µM (active) in assay [4]; 0.0662 µM (active) in assay [5]; 0.0372 µM (active) in assay [3]; 0.166 µM (active) in assay [6].
In the case of `C[C@H]1CCCC=CC2C[C@H](O)C[C@@H]2[C@H](O)C=CC(=O)O1` (some centres not stated), in assay [1], the Potency is 1.05 µM (active). Also, the Potency result in assay [4], in assay [2], in assay [5], in assay [3] and in assay [6] was “inactive” in each case.
As for `Cc1[nH]nc2ccc(-c3cncc(OC[C@@H](N)Cc4c[nH]c5ccccc45)c3)cc12`, the Potency in assay [1] was 1.66 µM (active) and 1.64 µM (active); in assay [4] it was 2.35 µM (active); in assay [2] it was 3.72 µM (active); in assay [3], 3.72 µM (active); in assay [6], 0.235 µM (active).
Regarding `CC1(C)CC/C(=C/c2ccc(Cl)cc2)C1(O)Cn1cncn1` (configuration not stated), the max response in assay [1] is -11.7%. For the same compound, the Potency result in assay [4], in assay [2], in assay [5], in assay [3] and in assay [6] was “inactive” throughout.
For `CC1=C(O)C(=O)C=C2C1=CC=C1[C@@]2(C)CC[C@@]2(C)[C@@H]3C[C@](C)(C(=O)O)CC[C@]3(C)CC[C@]12C`, the Potency in assay [1] is 3.32 µM (active); in assay [4], 4.18 µM (active); in assay [6] it was 3.72 µM (active).
Regarding `N=c1c2c(-c3ccccc3)c(-c3ccccc3)n(Cc3ccccc3)c2ncn1C1CCC(O)CC1` (configuration not stated), the max response in assay [1] is -14.3%. In addition, the Potency result in assay [2] was “inactive”. In addition, the Potency was 18.7 µM (active) in assay [5], 14.8 µM (active) in assay [3] and 3.72 µM (active) in assay [6].
With `CC(C)(O)C(=O)Nc1ccc([N+](=O)[O-])c(C(F)(F)F)c1`, the compound was called inactive in assay [1] and in assay [7]. Besides, the Potency entry in assay [4], in assay [2], in assay [5] and in assay [6] was “inactive” in each case.
Consider `O=[N+]([O-])c1c2ccccc2cc2ccccc12`, for which, in assay [1], the max response was -10.2%. Further, the Potency entry in assay [4] and in assay [2] was “inactive” in each case. In addition, in assay [6], the Potency is 42.8 µM (active).
Take `Cc1c(N)nc([C@H](CC(N)=O)NC[C@@H](N)C(N)=O)nc1C(=O)N[C@H](C(=O)N[C@@H](C)[C@H](O)[C@@H](C)C(=O)N[C@@H](C(=O)NCCc1nc(-c2nc(C(=O)NCCC[S+](C)C)cs2)cs1)[C@@H](C)O)C(O[C@H]1O[C@H](CO)[C@H](O)[C@@H](O)[C@@H]1O[C@H]1O[C@H](CO)[C@@H](O)[C@H](OC(N)=O)[C@H]1O)c1cnc[nH]1` (some centres not stated): the Potency in assay [1] is 1.18 µM (active). The Potency result in assay [3] was “inactive”.
In the case of `O=C(NCC1CCOCC1)c1cnc(Nc2ccc(Cl)cc2Cl)nc1C(F)(F)F`, in assay [1], the max response is -3.44% and -3.65%. Further, the Potency entry in assay [4], in assay [2], in assay [5], in assay [3] and in assay [6] was “inactive” throughout.
As for `Oc1ccc2c3c1O[C@H]1[C@@H](O)C=C[C@H]4[C@@H](C2)NCC[C@@]341`, the max response in assay [1] is -2.9%. For the same compound, the Potency entry in assay [4], in assay [2] and in assay [6] was “inactive” in each case.
With `COc1ccc(N(C(=O)Oc2c(C)cccc2C)c2ccnc(Nc3ccc(N4CCN(C)CC4)cc3)n2)c(OC)c1`, the Potency is 18.7 µM (active) in assay [1] and 13.2 µM (active) in assay [5]. Moreover, the Potency entry in assay [6] is “inactive”.
For `Nc1c(Cl)c(Cl)c(Cl)c(Cl)c1Cl`, the max response in assay [1] was 2.9%. Moreover, the Potency entry in assay [4], in assay [2], in assay [5], in assay [3] and in assay [6] was “inactive” throughout.
Turning to `O=S(=O)(c1ccc(Cl)cc1)c1ccc(Cl)cc1`, the max response in assay [1] was -7.95%. In addition, the Potency entry in assay [4], in assay [2], in assay [5] and in assay [6] was “inactive” in each case.
Take `CC(O)=C(C#N)C(=O)Nc1cc(Br)ccc1Br`: in assay [1], the max response was -15.7%. For the same compound, the Potency result in assay [4], in assay [2], in assay [5] and in assay [6] was “inactive” each time.
As to `CCCCCCCCCCCCCCCC[N+](C)(C)C`, the Potency in assay [1] is 21.1 µM (active); in assay [2], 26.6 µM (active); in assay [5] it was 0.944 µM (active); in assay [3], 0.75 µM (active).
For `COC[C@H]1OC(=O)c2coc3c2[C@@]1(C)C1=C(C3=O)[C@@H]2CC[C@H](O)[C@@]2(C)C[C@@H]1OC(C)=O`, the Potency in assay [1] was 16.6 µM (active); in assay [3], 8.33 µM (active). Also, the Potency entry in assay [4] and in assay [2] was “inactive” each time.
For `c1ccc2c(CN3CCNCC3)cccc2c1`, the max response in assay [1] is 4.9%. In addition, the Potency entry in assay [4], in assay [2], in assay [5], in assay [3] and in assay [6] was “inactive” throughout.
For `CCNC(=O)C[C@@H]1N=C(c2ccc(Cl)cc2)c2cc(OC)ccc2-n2c(C)nnc21`, the Potency in assay [1] is 1.84 µM (active); in assay [3] it was 1.66 µM (active). In addition, the Potency result in assay [4] is “inactive”.
With `CC(=Cc1csc(C)n1)[C@@H]1C[C@H]2O[C@@H]2CCC[C@H](C)[C@@H](O)[C@@H](C)C(=O)C(C)(C)[C@@H](O)CC(=O)O1`, the max response in assay [1] was -77%. Also, the Potency result in assay [5], in assay [3] and in assay [6] was “inactive” each time.
Consider `O=[N+]([O-])c1ncc[nH]1`, for which the max response in assay [1] is -0.757%. The Potency result in assay [4], in assay [2], in assay [5], in assay [3] and in assay [6] was “inactive” throughout.
On to `CCN1CCN(C(=O)Cc2ccc(Nc3ncc(F)c(Nc4ccc(C(=O)Nc5ccccc5Cl)cc4)n3)cc2)CC1`, for which the Potency is 20.6 µM (active) in assay [1] and 9.35 µM (active) in assay [3]. For the same compound, the Potency result in assay [2] was “inactive”.

The record behind these values is PubChem BioAssay (NCATS).
